# Experimental data published in paper PMC5540273 (PLoS ONE, 2017).
# Columns and labels:
# Details in all cases: concentration: 1 μM, replicates: in singlicate; n = 1
# ASK2 = system: T1, ASK2
# T1 construct: gene MAP3K6
# AURKA = system: AURKA
# AURKB = system: AURKB
# AURKC = system: AURKC
# AXL = system: AXL
# BIKE = system: T2, BIKE
# T2 construct: gene BMP2K
# BLK = system: BLK
# BMPR1A = system: BMPR1A
# BMPR1B = system: BMPR1B
# BMPR2 = system: BMPR2
# BMX = system: BMX
# BRAF = system: BRAF
# BRK = system: T3, BRK
# T3 construct: gene PTK6
# BRSK1 = system: BRSK1
# BRSK2 = system: BRSK2
# BTK = system: BTK
# BUB1 = system: BUB1
# CAMK1B = system: CAMK1B
# CAMK1D = system: CAMK1D
# CAMK1G = system: CAMK1G
# 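Further: KINOMEscan kinase panel screen.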
Structure (SMILES),%Inh (ASK2),%Inh (AURKA),%Inh (AURKB),%Inh (AURKC),%Inh (AXL),%Inh (BIKE),%Inh (BLK),%Inh (BMPR1A),%Inh (BMPR1B),%Inh (BMPR2),%Inh (BMX),%Inh (BRAF),%Inh (BRK),%Inh (BRSK1),%Inh (BRSK2),%Inh (BTK),%Inh (BUB1),%Inh (CAMK1B),%Inh (CAMK1D),%Inh (CAMK1G)
COc1ccc(-c2coc3ccc(-c4nnc(SCc5ccc(OC)c(C(F)(F)F)c5)o4)cc23)cc1,0%,21%,11%,7%,11%,0%,7%,20%,13%,14%,29%,0%,0%,0%,13%,0%,0%,8%,14%,3%
O=C(O)C(F)(F)F.O=C(O)C(F)(F)F.O=c1[nH]ccc2nc(N[C@@H]3CCCNC3)nc(Nc3ccc(S(=O)(=O)N4CCOCC4)cc3)c12 [GSK2177277],19%,96.8%,97.6%,100%,99.9%,100%,95.6%,0%,90.8%,98.6%,58%,0%,9%,69%,69%,90.7%,90.5%,100%,99.1%,74%
Nc1n[nH]c2cnc(-c3ccccc3)cc12 [SB-642124],0%,4%,32%,100%,0%,99.4%,0%,0%,53%,33%,5%,7%,19%,13%,7%,0%,44%,8%,0%,10%
COc1cc(Nc2nccc(-c3c(-c4cccc(NC(=O)c5c(F)cccc5F)c4)nn4ccccc34)n2)cc(OC)c1OC [GSK323521],4%,48%,90.6%,15%,80%,21%,44%,0%,0%,11%,7%,9%,57%,8%,13%,1%,3%,0%,21%,31%
Cc1ccc(F)c(C(=O)Nc2cccc(-c3nn4ccccc4c3-c3ccnc(Nc4cccc(F)c4)n3)c2)c1F [GSK361061],27%,29%,4%,59%,56%,35%,91.3%,10%,0%,8%,48%,68%,74%,12%,0%,0%,42%,0%,18%,12%
c1ccc(-c2n[nH]cc2Nc2ccnc3ccccc23)nc1 [GW694077],1%,15%,45%,78%,0%,100%,28%,0%,3%,47%,6%,0%,0%,0%,0%,0%,88%,49%,30%,9%
Oc1cc(Nc2ccnc3cc(I)ccc23)ccc1F [GW552771],4%,0%,8%,8%,3%,5%,80%,56%,99.9%,6%,15%,79%,28%,11%,0%,7%,57%,37%,8%,0%
COc1cccc(NC(=O)NC2CCN(c3ccnc(Nc4cc(OC)c(OC)c(OC)c4)n3)C2)c1 (stereo not shown) [GSK1379763],11%,75%,55%,89%,13%,78%,0%,0%,0%,8%,2%,5%,0%,0%,0%,0%,18%,35%,4%,17%
Cl.c1ccc(-c2ccc3c(Nc4ccc5[nH]ncc5c4)ccnc3c2)nc1 [GW440137],19%,1%,3%,22%,4%,18%,40%,0%,31%,0%,0%,7%,20%,0%,2%,0%,47%,36%,18%,5%
CN(C)Cc1ccc(-c2ccc3c(Nc4ccc(Oc5ccccn5)cc4)ccnc3c2)o1 [GW567148],0%,0%,81%,51%,2%,17%,91.5%,0%,0%,28%,12%,1%,95.2%,0%,0%,74%,0%,0%,0%,0%
Clc1ccc(-c2nn3ncccc3c2-c2ccnc(Nc3ccc4c(c3)OCCO4)n2)cc1 [GW829116],0%,18%,0%,0%,0%,0%,48%,0%,0%,0%,0%,52%,0%,0%,0%,0%,93.1%,0%,0%,0%
COc1cccc(C(=O)Nc2cccc(Oc3ccc4nc(NC(=O)C5CC5)cn4n3)c2)c1,0%,55%,81%,74%,65%,18%,95.3%,10%,13%,0%,77%,96.5%,21%,4%,0%,9%,0%,0%,17%,21%
Nc1ncc(-c2ccc3nccc(-c4ccncc4)c3c2)cc1S(=O)(=O)N1CCOCC1 [GSK1627798],0%,0%,0%,6%,36%,24%,100%,0%,0%,0%,16%,15%,8%,0%,0%,0%,12%,0%,36%,16%
Cc1cccc(Nc2nc(N[C@H]3CCNC3)ncc2C(N)=O)c1.Cl [GSK2197149],3%,0%,0%,58%,24%,96.9%,69%,0%,0%,0%,16%,4%,7%,0%,0%,0%,44%,68%,55%,8%
COc1cc(Nc2nccc(N3CCC(NC(=O)Nc4cccc(C(C)=O)c4)C3)n2)cc(OC)c1OC (stereo not shown) [GSK1379753],0%,83%,57%,77%,0%,74%,9%,0%,0%,9%,1%,0%,8%,5%,0%,0%,31%,0%,20%,0%
COC(=O)Nc1nc2ccc(Oc3ccc(NC(=O)Nc4cc(C(F)(F)F)ccc4F)cc3)cc2n1C.Cl [GW692089],0%,0%,94.1%,14%,95%,0%,27%,0%,0%,11%,5%,57%,0%,0%,26%,59%,42%,0%,1%,0%
O=C(Nc1cccc(-c2nn3ccccc3c2-c2ccnc(Nc3cccc(C(F)(F)F)c3)n2)c1)c1c(F)cccc1F [GSK292658],2%,2%,0%,49%,12%,0%,94%,0%,0%,22%,52%,43%,41%,0%,0%,50%,45%,33%,0%,0%
COc1cc2c(cc1OCCN1CCNCC1)ncc1c3ccc(C#N)cc3[nH]c21,16%,21%,65%,9%,32%,97.8%,0%,12%,22%,19%,17%,28%,0%,25%,0%,2%,99%,28%,30%,14%
O=C(Nc1cccc(-c2nn3ccccc3c2-c2ccnc(Nc3cccc(F)c3)n2)c1)c1c(F)ccc(F)c1Cl [GSK357952],6%,0%,7%,66%,19%,25%,97.2%,0%,0%,0%,63%,36%,69%,5%,0%,42%,29%,21%,12%,0%
CC(=O)N1CCN(c2ccc(Nc3nccc(-c4sc(C(C)C)nc4-c4cccc(NS(=O)(=O)c5cccc(Cl)c5)c4)n3)cn2)CC1 [GSK1660437],2%,0%,0%,10%,68%,24%,91.4%,0%,97.1%,0%,56%,99.3%,91.8%,0%,2%,36%,91%,0%,12%,0%
